Measurements from PubChem BioAssay.
Activity calls are given as the source filed them. No rule for the calls is given here.

assay: P. aeruginosa biofilm formation inhibitors, primary screen, strain PAO1, LB-PBS medium, absorbance 600 nm (AID 1176); also: test concentration not given here; details: P. aeruginosa PAO1 growth/biofilm, A600, 12 h; higher = more signal

z-score, inactive:
CN(C)CCCNC(=O)[C@@H]1c2ccccc2C(=O)N(Cc2ccccc2)[C@H]1c1ccc(CO)cc1 -0.233
COc1ccc([Si](C)(C)[C@H]2[C@H](CC(=O)N3CCC[C@H]3CO)O[C@@]3(C(=O)N(Cc4cccc(N5C(=O)COc6ccccc65)c4)c4ccccc43)[C@@H]2C)cc1 1.85
C=CC[C@]1(C(=O)NCc2ccccc2)N=C(c2ccc(OCCCO)cc2)O[C@H]1c1ccccc1 -0.193
COC(=O)[C@@]1(Cc2ccc(F)cc2)[C@H]2c3cc(C(=O)N(C)C)n(Cc4ccc(OC)c(OC)c4)c3C[C@H]2CN1C(=O)c1ccccc1 3.14
O=C(CS)NCCCCCNC(=O)[C@H]1C[C@H]2C(=O)N3CCC[C@H]3C(=O)N2[C@H]1c1cccc(OCCO)c1 -0.667
Cn1cccc1C(O)C1C=CC2C(=O)NC(=O)C2N1Nc1ccccn1 (configuration not stated) 0.543
O=C1O[C@@H](c2ccccc2)[C@@H](c2ccccc2)N2[C@@H](c3ccc(OCCO)cc3)[C@]3(C(=O)Nc4ccccc43)[C@@H](C(=O)N3CCN(c4ncccn4)CC3)[C@H]12 1.47
COC(=O)c1c(CC[C@@H](CO)NC(=O)N[C@H](Cc2ccccc2)Cn2cc(-c3ccccc3N)nn2)oc(C(C)=O)c1C(=O)OC -0.109
COC(=O)[C@@H]1N=C(c2ccc(OCCCO)cc2)O[C@@H]1c1ccccc1N=[N+]=[N-] 1.2
CCOC(=O)C1=CC[C@H]2C(=O)N(CC)C(=O)[C@@H]12 0.0236
C=C(/C(=C/C[C@H](OC(C)=O)c1ccc(OCCO)cc1)c1cnc2ccccc2c1)C(C)C -0.092
N#Cc1ccc(NN2C(C(O)c3cc(C(F)(F)F)cc(C(F)(F)F)c3)C=CC3C(=O)N(c4ccccc4)C(=O)C32)cc1 (configuration not stated) 1.14
COCCOC(=O)N1C(=O)[C@@]2(c3cc(C#CCNC(N)=O)ccc31)[C@H](c1ccccc1OCCO)N1[C@H](c3ccccc3)[C@H](c3ccccc3)OC(=O)[C@H]1[C@@H]2C(=O)N1CCN(c2ncccn2)CC1 2.49
CC(C)[Si]1(C(C)C)O[C@@H](c2ccccc2)c2cc(C3CC3)nc(-c3ccccc3)c21 0.632
COc1ccc([Si](C)(C)[C@@H]2[C@@H](CC(=O)N3CCC[C@H]3CO)O[C@]3(C(=O)N(Cc4cccc(N5CCC5=O)c4)c4ccccc43)[C@H]2C)cc1 1.19
CN(C)c1ccc(C(O)C2C=CC3C(=O)N(c4ccccc4)C(=O)C3N2Nc2ccccc2F)cc1 (configuration not stated) 0.657
CCCCCN1CC=CC23O[C@@H]4C=CCOC(=O)[C@@H]4[C@H]2C(=O)N(CCCCCCO)[C@@H]3C1=O (some centres not stated) 0.454
CC(C)(C)OC(=O)CC[C@]1(C(N)=O)COC(c2ccc(OCCCO)cc2)=N1 0.134
CC(C)(C)OC(=O)CC[C@]1(C(=O)NCc2ccccc2)N=C(c2ccc(OCCCO)cc2)O[C@H]1c1ccccc1 0.469
COc1ccc(CCNC(=O)[C@@H]2c3ccccc3C(=O)N(c3ccc(C)cn3)[C@H]2c2ccc(CO)cc2)cc1 0.525
CC1CC/C=C\[C@H]2OC34C=CCN(Cn5nnc6ccccc65)C(=O)[C@H]3N(CCO)C(=O)[C@@H]4C2C(=O)O1 (some centres not stated) 0.773
C[N+](C)(C)CCCCCCNC(=O)[C@@H]1C[C@@H]2C(=O)N3CCC[C@H]3C(=O)N2[C@@H]1c1cccc(OCCO)c1 0.808
CN1C(=O)[C@@]2(CCC(=O)OC(C)(C)C)N=C(c3ccc(OCCCO)cc3)O[C@H]2c2ccccc21 0.0279
COCC1=C2[C@@H](CCc3ccccc3)OB(O)C[C@@H]2n2c(=O)n(-c3ccccc3)c(=O)n2C1 0.248
CCCCC(=C=CC[C@H](O)c1ccccc1OCCO)C[C@H](O)COCc1ccccc1 0.637
COCCOC(=O)N1C(=O)[C@@]2(c3cc(C#CCNC(N)=O)ccc31)[C@H](c1ccc(O)cc1)N1[C@H](c3ccccc3)[C@H](c3ccccc3)OC(=O)[C@H]1[C@@H]2C(=O)N1CCCCCCC1 0.553
CC(C)NC(=O)[C@@H]1c2ccccc2C(=O)N(CC23CC4CC(CC(C4)C2)C3)[C@H]1c1ccc(CO)cc1 0.553
